Assay results reported in PubChem BioAssay (Tox21).
Inconclusive results are not listed. Calls of active or inactive are those of the source. Unless noted, calls come from the whole dose curve; as a rule, active = well fitted curve in the direction sought with a large enough effect in the repeat runs; inconclusive = weak or mixed curves; inactive = no such curve, though single readings can be large; an effect the other way counts as inactive or inconclusive.

Experiments:
[1] = qHTS assay for small molecules that induce genotoxicity in human embryonic kidney cells expressing luciferase-tagged ATAD5 (AID 651632); note: nearly all actives have a fitted effect of over 15% in size; note: potency is the fitted concentration of half-maximal effect
How it was run: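 Quantitative HTS in HEK293T expressing luciferase-tagged ATAD5, whose levels rise upon DNA damage. Exposure ran 16 hr at 37C and 5% CO2, with luminescence read 30 min after Amplite addition at room temperature.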

[2] = qHTS assay for small molecules that induce genotoxicity in human embryonic kidney cells expressing luciferase-tagged ATAD5 - cell viability (AID 651634; calls by dose curve; note: nearly all actives have a fitted effect of over 25% in size)
How it was run: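 After 15.5 hr incubation with compound at 37C, 5% CO2, HEK293T ATAD5-luciferase cells received CellTiter-Fluor reagent; fluorescence intensity was quantified following 30 min at 37C.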

[3] = qHTS assay for small molecule disruptors of the mitochondrial membrane potential - cell viability (AID 720634; calls by dose curve;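 note: human HepG2 liver cancer cells; series mostly up to about 83 µM; nearly all actives have a fitted effect of over 20% in size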)
How it was run: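 ATP-based luminescent viability readout (CellTiter-Glo, 30 min, room temperature) in HepG2 cells multiplexed with the m-MPI membrane potential dye; compound exposure lasted 1 hr at 37 C.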

[4] = qHTS assay to test for compound auto fluorescence at 535 nm (green) in HepG2 cells (AID 720675)
[5] = qHTS assay to test for compound auto fluorescence at 590 nm (red) in HEK293 cells (AID 720679)
How it was run: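 Red autofluorescence, HEK293 cells: 2,000 cells/well; attach 4-5 hr 37C; add 23 nL cpd or DMSO; incubate o/n 37C 5% CO2; read Ex540/Em590; Rose Bengal sodium reference.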

[6] = qHTS assay to test for compound auto fluorescence at 535 nm (green) in HEK293 cells (AID 720680)
[7] = qHTS assay to test for compound auto fluorescence at 590 nm (red) in HepG2 cell free culture (AID 720684)
How it was run: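 Rose Bengal sodium served as the reference for red signal. Test compounds were dispensed into serum-containing MEM (10% FBS) without cells, and plates were read at 540/590 nm.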

[8] = qHTS assay to test for compound auto fluorescence at 460 nm (blue) in HepG2 cell free culture (AID 720685)
How it was run: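 Cell-free plates of MEM plus 10% FBS received 23 nL compound or DMSO vehicle; blue-channel (405/460 nm) intensity scored against triamterene as reference fluorophore.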

[9] = qHTS assay to test for compound auto fluorescence at 535 nm (green) in HepG2 cell free culture (AID 720686)
[10] = qHTS assay to identify small molecule antagonists of the glucocorticoid receptor (GR) signaling pathway - cell viability counter screen (AID 720693); note: nearly all actives have a fitted effect of over 55% in size
[11] = qHTS assay to identify small molecule antagonists of the androgen receptor (AR) signaling pathway using the MDA cell line - cell viability counter screen (AID 743041; note: nearly all actives have a fitted effect of over 45% in size)
How it was run: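 Cytotoxicity counter screen: MDA-kb2 AR-luc cells, compound + R1881, 16 h, 37C, 0% CO2; CellTiter-Fluor added at 15.5 h, fluorescence read after 30 min.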

[12] = qHTS assay to identify small molecule antagonists of the thyroid receptor (TR) signaling pathway - cell viability counter screen (AID 743064); note: nearly all actives have a fitted effect of over 50% in size
How it was run: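 Fluorescence from CellTiter-Fluor, added after 23.5 h exposure at 37 °C, reported viability of GH3.TRE-Luc cells co-treated with compound and 1 nM T3. Measured in the same wells as the luciferase TR readout.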

[13] = qHTS assay to identify small molecule antagonists of the thyroid receptor (TR) signaling pathway (AID 743065); note: nearly all actives have a fitted effect of over 55% in size; note: potency is the fitted concentration of half-maximal effect
How it was run: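 GH3.TRE-Luc rat pituitary cells (two TREs driving luciferase) were dosed with compound, then stimulated with 1 nM T3 (final) for 23.5 h at 37 C. ONE-Glo luminescence was the read-out, with CellTiter-Fluor fluorescence as the cytotoxicity counter-screen.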

[14] = test system: thyroid hormone receptor (rat, GH3 cells); test: qHTS assay to identify small molecule agonists of the thyroid receptor (TR) signaling pathway (AID 743066; calls by dose curve)
[15] = qHTS assay to identify small molecule antagonists of the estrogen receptor alpha (ER-alpha) signaling pathway - cell viability counter screen (AID 743074; calls by dose curve;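 note: HEK293 cells carrying ER-alpha-UAS-bla reporter stimulated with 17beta-estradiol; nearly all actives have a fitted effect of over 45% in size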)
[16] = qHTS assay to identify small molecule antagonists of the estrogen receptor alpha (ER-alpha) signaling pathway using the BG1 cell line - cell viability counter screen (AID 743081);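 note: compound given together with 17beta-estradiol as the ER stimulus; series mostly up to about 70 µM; nearly all actives have a fitted effect of over 45% in size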
Aromatase (Homo sapiens) = Aromatase (Homo sapiens) (UniProt P11511); test: qHTS assay to identify aromatase inhibitors (AID 743083); note: series mostly up to about 70 µM; nearly all actives have a fitted effect of over 55% in size
[17] = qHTS assay to identify aromatase inhibitors - cell viability counter screen (AID 743084);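 note: cells stimulated with testosterone during compound exposure; nearly all actives have a fitted effect of over 55% in size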
[18] = qHTS assay to identify small molecule that activate the aryl hydrocarbon receptor (AhR) signaling pathway - cell viability counter screen (AID 743086);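 note: HepG2 liver cells carrying the AhR DRE luciferase reporter; series mostly up to about 70 µM; nearly all actives have a fitted effect of over 45% in size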
How it was run: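 HepG2-AhR-luc (HG2L7.5c1) cells, 4000/well, treated 24 h at 37 C with compound; viability measured as CellTiter-Fluor fluorescence after 30 min in the same wells as the luciferase read.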

[19] = qHTS assay to identify small molecule phospholipidosis (PLD) inducers (AID 1259344; active = well fitted curve in the direction sought with a large enough effect; an effect the other way counts as inactive or inconclusive)
How it was run: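 Read-out is LipidTOX Red fluorescence (ex 595/em 615) imaged in HepG2 cells after 24 h compound exposure at 37 C, with Hoechst nuclear counterstain (ex 352/em 461) allowing per-cell normalisation.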

Measured: Potency

Chain of Aromatase (Homo sapiens) (P11511 whole entry, looked up): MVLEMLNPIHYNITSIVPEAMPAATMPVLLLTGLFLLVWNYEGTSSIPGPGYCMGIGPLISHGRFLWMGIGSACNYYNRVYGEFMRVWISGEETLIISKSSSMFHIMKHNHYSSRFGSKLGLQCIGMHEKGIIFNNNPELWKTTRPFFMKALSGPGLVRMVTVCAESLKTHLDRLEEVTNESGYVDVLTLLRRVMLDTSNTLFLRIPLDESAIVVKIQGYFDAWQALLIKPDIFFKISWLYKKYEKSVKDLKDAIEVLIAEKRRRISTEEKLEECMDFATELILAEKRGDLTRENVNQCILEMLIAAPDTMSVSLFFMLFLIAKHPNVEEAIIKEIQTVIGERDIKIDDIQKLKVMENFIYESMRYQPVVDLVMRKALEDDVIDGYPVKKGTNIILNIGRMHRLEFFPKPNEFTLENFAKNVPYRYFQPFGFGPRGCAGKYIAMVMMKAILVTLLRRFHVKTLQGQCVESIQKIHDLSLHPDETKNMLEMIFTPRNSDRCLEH

COC1=CC=C2[C@H]3Cc4ccc(OC)c5c4[C@@]2(CCN3C)[C@H]1O5
inactive: all assays above

C[N+]1(C)[C@@H]2CC[C@H]1CC(OC(=O)c1c[nH]c3ccccc13)C2 (stereo partly specified)
inactive: all assays above

O[C@H]1[C@H]2[C@H](O)CCCN2C[C@H]1O
not listed: [16]
inactive: all other assays above

O=C1CCCCC1CN1CCCCC1 (stereo unspecified)
inactive: all assays above

O=C(CCl)c1ccc(Oc2ccc(C(=O)CCl)cc2)cc1
inactive: all assays above

C[C@@H](Cc1ccccc1)N(C)C
inactive: all assays above

Cc1nnc2n1-c1ccc(Cl)cc1C(c1ccccc1)=NC2
active: [1] 13.3 µM | [13] 26.6 µM
not listed: [12]
inactive: all other assays above

C[C@]12CC[C@H]3[C@@H](CCC4=C(Cl)C(=O)CC[C@@]43C)[C@@H]1CC[C@@H]2O
active: [13] 13.3 µM
inactive: all other assays above

CC(C)C[C@H](CN)CC(=O)O
not listed: [13] | [14]
inactive: all other assays above

O=C1CN(O)C(c2ccccc2)=c2cc(Cl)ccc2=N1
inactive: all assays above

CC[C@H]1[C@@H]2C[C@H]3[C@@H]4N(C)c5ccccc5[C@]45C[C@@H](C2[C@H]5O)N3[C@@H]1O (stereo partly specified)
inactive: all assays above

CCC1(C)CC(=O)NC(=O)C1
inactive: all assays above

CC(=O)OC1CN2CCC1CC2 (stereo unspecified)
inactive: all assays above
